{"source": "PubChem BioAssay (NCATS)", "note": "Inconclusive results are not listed. Values without a mark were called inactive. Active and inactive are the calls of the source. Calls follow the shape of the dose curve; as a rule, active = well fitted inhibition curve with a large enough effect; inconclusive = small, poorly fitted or top-dose-only effect; inactive = flat fitted curve, though single readings scatter. Potency is read from the fitted curve at half-maximal effect."}
{"test_system": "Zika virus NS2B-NS3 protease", "assay": "Primary screen GU AMC qHTS for Zika virus inhibitors (AID 1347154); also: nearly all actives have a fitted effect of over 70% in size;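 as to activity change, negative = inhibition: 0% = no-inhibitor control and -100% = no-enzyme control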", "conditions": "Zika NS2B-NS3 unlinked protease, AMC fluorogenic substrate; series mostly up to 54.1 µM; activity change, negative = inhibition: at the top concentration", "method_in_brief": "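Unlinked Zika NS2B hydrophilic domain–NS3 protease complex at 25 nM in 10 mM Tris-HCl pH 8.0, 0.01% Tween 20, with an AMC peptide substrate. Fluorescence change (340/450 nm) over 15 min at room temperature, normalized to controls, fitted to 4-parameter Hill.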", "units": {"activity change, negative = inhibition": "%"}}
{"smiles": "Nc1nccc(-c2ccc3noc(-c4ccc(Cl)cc4)c3c2)n1", "activity change, negative = inhibition": -1.98}
{"smiles": "Cc1cc(-c2ccc(CC(=O)Nc3ccc(-c4cccnc4)cc3)cc2)ccn1", "activity change, negative = inhibition": -3.48}
{"smiles": "COc1ccc(CC2=NN3C([C@@H](CCc4ccccc4)[C@@H](C)O)=NC(C)C3C(=O)N2)cc1OC", "note": "(stereo partly drawn)", "activity change, negative = inhibition": -11.5}
{"smiles": "COc1ccc([C@@H]2CC(=O)c3c(O)cc(O[C@@H]4O[C@H](CO[C@@H]5O[C@@H](C)[C@H](O)[C@@H](O)[C@@H]5O)[C@@H](O)[C@H](O)[C@@H]4O)cc3O2)cc1O", "Potency": "inactive"}
{"smiles": "O=C(O)[C@@H](c1ccc(OCc2ccc3ccccc3n2)cc1)C1CCCC1", "activity change, negative = inhibition": -6.08}
{"smiles": "COc1ccc(-c2ccc3c(N4CCOC[C@H]4C)nc(N4CCOC[C@H]4C)nc3n2)cc1CO", "Potency": "6.81 µM (active)"}
{"smiles": "N#Cc1ccc(C(c2ccc(C#N)cc2)n2cncn2)cc1", "activity change, negative = inhibition": 1.1}
{"smiles": "Oc1ccc(C2CNCCc3c2cc(O)c(O)c3Cl)cc1", "note": "(stereo not drawn)", "Potency": "12.6 µM (active)"}
{"smiles": "NC(=O)c1ccc(I)c([N+](=O)[O-])c1", "activity change, negative = inhibition": -0.0165}
{"smiles": "Cc1ccc(NC(=O)c2cccc(C(C)(C)C#N)c2)cc1Nc1ccc2ncn(C)c(=O)c2c1", "activity change, negative = inhibition": -1.11}
{"smiles": "CC(=O)NC(C)c1ccc(Oc2ccc(OC(C)C)cc2)cc1", "note": "(stereo not drawn)", "activity change, negative = inhibition": 2.33}
{"smiles": "Nc1nc2[nH]cc(CCc3ccc(C(=O)N[C@@H](CCC(=O)O)C(=O)O)cc3)c2c(=O)[nH]1", "activity change, negative = inhibition": 9.23}
{"smiles": "CCOc1cc(N2CCC(O)CC2)ccc1Nc1ncc2c(n1)N(C)c1ccccc1C(=O)N2C", "activity change, negative = inhibition": 6.25}
{"smiles": "OCCC#Cc1nc(-c2ccc(F)cc2)c(-c2ccncc2)n1CCCc1ccccc1", "activity change, negative = inhibition": 92.8}
{"smiles": "c1ccc(-c2nn3c(c2-c2ccnc4cc(OCCN5CCOCC5)ccc24)CCC3)nc1", "activity change, negative = inhibition": -1.78}
{"smiles": "OC[C@H](Cc1ccccc1)Nc1nc(Oc2ccc3c(c2)CCC3)nc2c1ncn2Cc1ccc(-c2ccccc2)cc1", "activity change, negative = inhibition": -3.1}
{"smiles": "Fc1ccc(Cl)cc1-c1nc(Nc2ccncc2)c2nccnc2n1", "activity change, negative = inhibition": -2.89}
{"smiles": "C[C@]1(c2nc3c(C(N)=O)cccc3[nH]2)CCCN1", "activity change, negative = inhibition": -14.2}
{"smiles": "Nc1cccc(S(=O)(=O)N2CCCN(S(=O)(=O)c3ccc4c(c3)OCCO4)CC2)c1", "activity change, negative = inhibition": -13.6}
{"smiles": "CCOc1ccc(Cc2cc([C@@H]3O[C@H](CO)[C@@H](O)[C@H](O)[C@@H]3O)ccc2Cl)cc1", "activity change, negative = inhibition": 4}
{"smiles": "Cc1cc2c(F)c(Oc3ncnn4cc(OC[C@@H](C)O)c(C)c34)ccc2[nH]1", "activity change, negative = inhibition": 0.874}
{"smiles": "COc1ccc(C2=N[C@H](c3ccc(Cl)cc3)[C@H](c3ccc(Cl)cc3)N2C(=O)N2CCNC(=O)C2)c(OC(C)C)c1", "activity change, negative = inhibition": -2.35}
{"smiles": "NCCc1ccc(O)c(O)c1", "activity change, negative = inhibition": -9.41}
{"smiles": "Cc1c(CN2CCN(C(=O)C(C)C)CC2)sc2c(N3CCOCC3)nc(-c3cnc(N)nc3)nc12", "activity change, negative = inhibition": 10.4}
{"smiles": "O=S(=O)(N=Cc1c(O)ccc2ccccc12)c1cccs1", "activity change, negative = inhibition": 1.18}
{"smiles": "CCCCCCCc1ccc(CCc2cccc(O)c2C(=O)O)cc1", "Potency": "8.57 µM (active)"}
{"smiles": "CCN(c1ccccc1)c1cc(NC)[n+](C)c(C)n1", "activity change, negative = inhibition": -0.066}
{"smiles": "CCn1c(-c2nonc2N)nc2c(C#CC(C)(C)O)ncc(OC[C@H]3CCCNC3)c21", "activity change, negative = inhibition": -8.81}
{"smiles": "COc1ccc2nc(S(=O)Cc3ncc(C)c(OC)c3C)[nH]c2c1", "note": "(stereo not drawn)", "Potency": "inactive"}
{"smiles": "Cc1ccc2c(c1)C(=O)[C@@]1(O)CCN(c3ccccc3)C1=N2", "activity change, negative = inhibition": 23.3}
{"smiles": "O=C(NOC[C@H](O)CO)c1ccc(F)c(F)c1Nc1ccc(I)cc1F", "activity change, negative = inhibition": -3.3}
{"smiles": "CC(c1cc2ccccc2s1)N(O)C(N)=O", "note": "(stereo not drawn)", "Potency": "inactive"}
{"smiles": "CC(=O)Oc1ccccc1C(=O)O", "Potency": "21.2 µM (active)"}
